{
  "source": "PubChem BioAssay AID623911",
  "about": "(Vanderbilt High Throughput Screening Facility, 2012)",
  "note": "The campaign covered roughly 2,100 compounds. About 770 (37%) were called active. The list shows a part of the results. A number with no mark means an inactive call.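 Rule for the calls: active = by-eye trace score of 1 for enhancers or -1 for inhibitors, so actives lie on both sides (some results past the limit were not filed as active); inactive = score 0, or 3 fluorescent, or 4 baseline rise.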",
  "data": [
    {"biological_target": "G protein-activated inward rectifier potassium channel 2 (Homo sapiens) + G protein-activated inward rectifier potassium channel 1 (Homo sapiens) (UniProt P48051+P48549)", "sequence (P48051 whole entry, looked up)": "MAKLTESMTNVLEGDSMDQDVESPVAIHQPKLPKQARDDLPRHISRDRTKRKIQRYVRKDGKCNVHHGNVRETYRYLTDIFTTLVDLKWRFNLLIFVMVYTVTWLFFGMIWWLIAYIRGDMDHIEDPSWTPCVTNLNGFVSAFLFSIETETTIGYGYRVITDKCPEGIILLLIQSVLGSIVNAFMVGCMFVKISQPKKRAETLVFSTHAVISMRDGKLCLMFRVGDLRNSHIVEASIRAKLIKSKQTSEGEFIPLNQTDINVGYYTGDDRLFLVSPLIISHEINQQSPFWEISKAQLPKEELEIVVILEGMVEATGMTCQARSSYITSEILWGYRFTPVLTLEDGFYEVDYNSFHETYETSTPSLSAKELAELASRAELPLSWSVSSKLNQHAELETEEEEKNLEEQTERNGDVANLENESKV", "sequence (P48549 whole entry, looked up)": "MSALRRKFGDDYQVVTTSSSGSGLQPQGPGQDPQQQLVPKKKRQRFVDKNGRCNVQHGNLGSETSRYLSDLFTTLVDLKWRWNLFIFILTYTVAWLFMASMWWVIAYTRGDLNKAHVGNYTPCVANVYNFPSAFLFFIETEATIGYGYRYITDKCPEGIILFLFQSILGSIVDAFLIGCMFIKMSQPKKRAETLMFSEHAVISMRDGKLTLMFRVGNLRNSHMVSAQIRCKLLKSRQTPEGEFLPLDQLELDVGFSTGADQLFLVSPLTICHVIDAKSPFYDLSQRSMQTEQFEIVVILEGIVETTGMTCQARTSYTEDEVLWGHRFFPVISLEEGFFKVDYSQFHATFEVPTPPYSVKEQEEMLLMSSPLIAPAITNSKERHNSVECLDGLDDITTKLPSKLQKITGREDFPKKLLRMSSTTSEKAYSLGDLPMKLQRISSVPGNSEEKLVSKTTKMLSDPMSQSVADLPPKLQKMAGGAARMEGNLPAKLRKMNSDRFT", "assay": "GIRK1/2 thallium flux modulators, retest, confirmation, cell-based, HEK293 rmGlu8/hGIRK1/2, FluoZin-2 (AID 623911)", "conditions": "HEK293 rmGlu8/hGIRK1/2, thallium flux FluoZin-2; actives lie on both sides; glutamate co-added at its EC20 level", "values": [
      {"smiles": "CCC(c1nnnn1Cc1ccc(OC)cc1)N(CCCO)Cc1cc2cc3c(cc2[nH]c1=O)OCO3", "note": "(centres undefined)", "manual score": 0},
      {"smiles": "CC1(C)CC(=O)C2=C(C1)N(c1ccccc1)C(N)=C(C#N)C2c1ccsc1", "note": "(centres undefined)", "manual score": "-1 (active)"},
      {"smiles": "COC(=O)c1ccc(CSc2ccc3nnc(-c4ccccc4)n3n2)o1", "manual score": "-1 (active)"},
      {"smiles": "COc1ccccc1OCC(=O)Nc1sc2c(c1C(=O)NCC1CCCO1)CCC2", "note": "(centres undefined)", "manual score": 0},
      {"smiles": "Cc1cc(N2C(=O)C(O)=C(C(=O)c3ccc(C)o3)C2c2cccs2)no1", "note": "(centres undefined)", "manual score": 0},
      {"smiles": "COC(=O)C1=NN(c2ccccc2)C2C(=O)N(c3ccccc3OC)C(=O)C12", "note": "(centres undefined)", "manual score": 0},
      {"smiles": "COc1ccccc1C(c1nnnn1CCc1ccccc1)N1CCCCCC1", "note": "(centres undefined)", "manual score": "-1 (active)"},
      {"smiles": "N#CCCN(Cc1ccccc1)C(=S)NC(=O)c1ccccc1", "manual score": "1 (active)"},
      {"smiles": "COc1ccc(NC(=O)CSc2nnc(-c3ccccn3)n2Cc2ccco2)cc1OC", "manual score": 0},
      {"smiles": "Cc1cc(O)c(C(C[N+](=O)[O-])c2ccc(Cl)cc2Cl)c(=O)o1", "note": "(centres undefined)", "manual score": 0},
      {"smiles": "O=C(NC(=S)Nc1ccc(N2CCCCC2)cc1)c1cccs1", "manual score": "1 (active)"},
      {"smiles": "O=C(NC(=S)NCCc1ccccc1)c1ccccc1", "manual score": 0},
      {"smiles": "CC(C)Oc1cccc(C(=O)NC(=S)N2CCN(c3ccc(C(F)(F)F)cc3[N+](=O)[O-])CC2)c1", "manual score": "1 (active)"},
      {"smiles": "COc1ccc(/C=N/n2c(SC)nnc2-c2ccccc2)c(OC)c1OC", "manual score": "-1 (active)"},
      {"smiles": "C/C(=N\\NC(=O)c1ccccc1O)c1ccc(Br)s1", "manual score": 0.5},
      {"smiles": "CCOC(=O)c1c(NS(=O)(=O)c2cccc(OC)c2)sc2c1CCC2", "manual score": "1 (active)"},
      {"smiles": "C/C(CC(=O)NCC(C)C)=N\\NC(=O)COc1cc(C)c(Br)cc1Br", "manual score": "1 (active)"},
      {"smiles": "N#Cc1c(N)nc(SCc2ccccc2)c(C#N)c1-c1ccco1", "manual score": 0},
      {"smiles": "CN(C)S(=O)(=O)c1cccc(NC(=S)Nc2cc(Cl)cc(Cl)c2)c1", "manual score": "1 (active)"},
      {"smiles": "COC(=O)c1sccc1NC(=O)CSc1ccccc1NS(=O)(=O)c1ccccc1Cl", "manual score": 0},
      {"smiles": "CC1CCN(c2ccccc2NC(=S)NC(=O)c2ccco2)CC1", "manual score": 0},
      {"smiles": "CCOC(=O)Cn1c(=O)oc2cc(S(=O)(=O)Nc3ccc(N(CC)CC)cc3C)ccc21", "manual score": 0},
      {"smiles": "COc1ccccc1OCC(O)Cn1c(=N)n(Cc2ccccc2)c2ccccc21", "note": "(centres undefined)", "manual score": "-1 (active)"},
      {"smiles": "S=c1[nH]nc(-c2ccco2)n1/N=C/c1ccc(Br)s1", "manual score": 0},
      {"smiles": "O=C(NC(=S)Nc1cccc(Cl)c1N1CCCC1)c1ccc(-c2cccc([N+](=O)[O-])c2)o1", "manual score": 0},
      {"smiles": "Brc1ccccc1-c1nnc2sc(-c3ccc4c(c3)OCCO4)nn12", "manual score": "-1 (active)"},
      {"smiles": "O=C(NC(Nc1nc2ccc([N+](=O)[O-])cc2s1)(C(F)(F)F)C(F)(F)F)c1ccccc1Cl", "manual score": 0},
      {"smiles": "O=C(NNc1ncc(C(F)(F)F)cc1Cl)c1c(Cl)cccc1Cl", "manual score": 0},
      {"smiles": "Cc1ccc(C(=O)NC2(C(F)(F)F)N=C3SCCN3C2=O)cc1", "note": "(centres undefined)", "manual score": 0},
      {"smiles": "O=C(CNC(=S)NC(=O)c1ccco1)c1ccccc1", "manual score": "1 (active)"},
      {"smiles": "O=C(NC1CC1)c1ccc(CSCc2cccc(F)c2)o1", "manual score": 0},
      {"smiles": "CCn1c(SCC(=O)c2cc(C)n(CC3CCCO3)c2C)nc2ccccc21", "note": "(centres undefined)", "manual score": "-1 (active)"},
      {"smiles": "COc1cccc(OCCc2c(C)n[nH]c2C)c1", "manual score": 0},
      {"smiles": "C=C(C)CNC(=S)Nc1cccc2cnccc12", "manual score": 0},
      {"smiles": "Cc1ccc(NC2=NC(=S)N(CC#N)C23CCCCC3)cc1", "manual score": 0},
      {"smiles": "Oc1c(N=Nc2ccccn2)ccc2ccccc12", "manual score": "1 (active)"},
      {"smiles": "CCN(CC(=O)c1c(N)n(C)c(=O)n(C)c1=O)c1cccc2ccccc12", "manual score": 0},
      {"smiles": "Cc1c(NC(=S)NC(NC(=O)CC(C)C)C(Cl)(Cl)Cl)c(=O)n(-c2ccccc2)n1C", "note": "(centres undefined)", "manual score": 0},
      {"smiles": "CC(Oc1ccc(Cl)cc1)C(=O)NNC(=S)NC(=O)c1ccco1", "note": "(centres undefined)", "manual score": "1 (active)"},
      {"smiles": "O=C(NNC(=S)Nc1cccc2ccccc12)c1cccc(Br)c1", "manual score": "1 (active)"},
      {"smiles": "CC(C)CNC(=S)NNC(=O)c1csc2c1CCC(C)C2", "note": "(centres undefined)", "manual score": 0},
      {"smiles": "S=C(NN=C1C2CC3CC(C2)CC1C3)Nc1ccccc1", "manual score": 0},
      {"smiles": "N#CCSc1nc2ccc(N3CCOCC3)cc2c(=O)n1CCc1ccccc1", "manual score": 0},
      {"smiles": "CC(C)CC(=O)Nc1ccccc1-c1nnn(CC(=O)N2CCc3ccccc3C2)n1", "manual score": 0},
      {"smiles": "O=c1sc(N2CCN(c3ccccc3F)CC2)nc2ccsc12", "manual score": 0},
      {"smiles": "C=C(C)C1CC=C(C)/C(=N/NC(=O)COc2cccc(C)c2)C1", "note": "(centres undefined)", "manual score": "1 (active)"},
      {"smiles": "CCCCN(C)C1=CC2=CC(=C(C#N)C#N)CCC2CC1", "note": "(centres undefined)", "manual score": 3},
      {"smiles": "Cn1sc(NC(=O)c2cccc(Cl)c2)nc1=O", "manual score": 0},
      {"smiles": "Cc1cccc(OCC(=O)NC(=S)N2CCCc3ccccc32)c1", "manual score": 0},
      {"smiles": "CCOc1ccc(C2=NNC(c3cccs3)=Nc3ccc(OC)cc32)cc1", "manual score": 0},
      {"smiles": "CCCOc1cccc(-c2cc(-c3n[nH]c(=S)n3CC)c3ccccc3n2)c1", "manual score": 0},
      {"smiles": "CN(C)S(=O)(=O)c1cccc(NC(=O)Cc2ccc(Cl)cc2)c1", "manual score": "1 (active)"},
      {"smiles": "Cn1nc(C(F)(F)F)c2cc(NC(=O)OCc3ccc(F)cc3)sc21", "manual score": 0},
      {"smiles": "COC(=O)C1=C(C)NC(=O)/C1=C\\c1ccco1", "manual score": 0}
    ]}
  ]
}
